Pf growth 48h: P. falciparum growth inhibition at 48 hours (one generation). Potency, µM (highest dose often 28.7 µM), for inactives: at the top dose activity change, negative = inhibition, most hits filed as inhibitors. 310,000 compounds, 5.9% hits. P. falciparum luciferase growth in erythrocytes, 48 h; also: % is scaled to controls: 0 for no effect and ±100 for the full control effect
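Luminescence readout; reporter = integrated firefly luciferase in P. falciparum. RBC culture at 2% hematocrit, 0.1% parasitemia final, 37 C/5% CO2; decreased signal taken as growth inhibition.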
Vaccinia mCherry: inhibitors of vaccinia virus infection (mCherry reporter signal); Vaccinia virus mCherry reporter infection, fluorescence; Potency, µM (top dose mostly 36.5 µM), for inactives: at the top dose activity change, negative = inhibition, usual class: inhibitors; 310,000 compounds, 0.63% hits; AID 720579; calls by dose curve; tested in A549 cells; also: % is scaled to controls: 0 for no effect and ±100 for the full control effect; nearly all actives have a fitted effect of over 35% in size
NS1 function inh: inhibitors of influenza NS1 protein function; Potency, µM (top dose mostly 46.1 µM), for inactives: top-dose activity, positive = more growth; 270,000 compounds, 0.4% hits; AID 2326; calls by dose curve; also: actives are rising curves; nearly all actives have a fitted effect of over 50% in size
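Recovery from NS1-induced slow growth read by OD600 in budding yeast switched to galactose assay medium (pH 6.0, -URA) at 1:100 dilution. Compound 23 nl per well; the matching strain lacking NS1 serves as control.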
HCV inhibitor: inhibitors of hepatitis C virus infection; Potency, µM (top dose mostly 41.8 µM), for inactives: at the highest dose activity change, negative = inhibition, usual class: inhibitors; 340,000 compounds, 3.4% hits; Huh7.5.1 HCVcc-Cre infection, luciferase reporter, 44 h; also: % is scaled to controls: 0 for no effect and ±100 for the full control effect
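Cells seeded at 1,000/well and cultured 4 h, then compounds added followed by HCVcc-Cre virus (~0.5 moi). After 44 h further culture, luciferase substrate was added, plates held 15 min at room temperature, and luminescence read for 15 sec.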
Pf growth 96h: P. falciparum growth inhibition at 96 hours. P. falciparum luciferase reporter growth, 96 h. Potency, µM (titrated, usually from 28.7 µM), for the others: at the highest dose activity change, negative = inhibition, usual class: inhibitors. 320,000 compounds, 6.9% hits. AID 504834; also: % is scaled to controls: 0 for no effect and ±100 for the full control effect
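Delayed-death screen, second-generation endpoint: infected erythrocytes, 2% hematocrit, 0.05% parasitemia final; 96 hours at 37 C, 5% CO2; luciferase detection reagent; luminescence decrease equals reduced growth.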
Vaccinia Venus: vaccinia inhibition (Venus reporter). 330,000 compounds, 0.46% hits. AID 720580. Potency, µM (top dose mostly 36.5 µM), without a hit: at the top dose activity change, negative = inhibition, most hits filed as inhibitors. Vaccinia virus Venus reporter expression, fluorescence; calls by dose curve; tested in A549 cells; also: % is scaled to controls: 0 for no effect and ±100 for the full control effect; nearly all actives have a fitted effect of over 30% in size
The depositor's hits bear a star; i = inactive; u = inconclusive; x = no result given; ! = repeats disagree; [ ] = dose if it differs, or a comment. Only some compounds are listed: those with a hit (about 11% of all), similar ones and a draw of the others. Unless noted, calls follow the shape of the dose curve; as a rule, active = well fitted inhibition curve with a large enough effect; inconclusive = small, poorly fitted or top-dose-only effect, or another doubt; inactive = no such curve, though single readings can be large or run the other way. Potency is read from the fitted curve at half-maximal effect.

SMILES	Pf growth 48h	Vaccinia mCherry	NS1 function inh	HCV inhibitor	Pf growth 96h	Vaccinia Venus
Cc1ccc2c(NCc3ccco3)nc(NC(C)C)nc2c1	x	-16%	x	x	x	-14%
CN(C)C(=O)COc1ccc2c3c(c(=O)oc2c1)CCCC3	19%	x	-10%	8%	9.3µM*	x
COc1ccccc1CCNC(=O)c1cc(-c2ccncc2)nc2ccc(Br)cc12	u	5%	5%	0.89µM*	-10%	-4%
O=C(CSc1nc(=O)n(CCCN2CCOCC2)c2c1CCCC2)Nc1ccc(Cl)cc1	13µM*	-11%	x	u	u	-24%
Cc1ccc(C(CNC(=O)Nc2ccc(Cl)cc2)N2CCN(C)CC2)cc1 (stereo not drawn)	u	-25%	-2%	13µM*	u	-19%
COc1cccc2c1C(=O)C=C(C)C2=O	u	9%	-32%	u	15µM*	316%
COC(=O)C1=C(C(=O)OC)[C@@H]2N(Cc3ccccc3)c3ccccc3[C@@]23C[C@@H](C(=O)OC)N(C(=O)CC(C)C)C3=N1	4.1µM*	i	2%	u	4.7µM*	-8%
COc1ccc(OC)c(NC(=O)CSC2=C(C#N)C(c3ccco3)C3=C(CCCC3=O)N2)c1 (stereo not drawn)	9.3µM*	-26%	-2%	u	-4%	-13%
CCCCCSc1cc(OC)c(CCN(C)C)cc1OC	u	x	9%	u	12µM*	u
COc1ccc(OCC(O)CNCCOc2ccccc2OC)c(C(C)(C)C)c1 (stereo not drawn)	4.7µM*	x	4%	18µM*	3.7µM*	x
CN1CCC(OC(=O)c2ccc(Br)cc2)CC1	x	x	x	-23%	x	x
O=C(Cc1cccs1)Nc1cccc(-c2nc3cc4ccccc4cc3[nH]2)c1	45%	u	u	11µM*	207%	10µM*
CCN(CC)C(=O)C1CCCN(c2ncnc3c2cnn3-c2ccc(Cl)cc2)C1 (stereo not drawn)	33%	i	-76%	u	92%	u
COc1ccc(OCCC(=O)OCC(=O)Nc2cccc(Br)c2)cc1	1%	-9%	-22%	1%	26%	-3%
COc1cc2cc(CN(CCO)S(=O)(=O)c3ccccc3)c(=O)[nH]c2cc1OC	-2%	x	6%	11%	x	x
CC(CCc1ccccc1)NC(=O)c1ccc(NC(=O)c2ccc(Cl)cc2Cl)cc1 (stereo not drawn)	u	i	7%	-16%	-21%	-8%
CCN(CC)c1ccc(-c2nn3c(-c4ccccc4OC)nnc3s2)cc1	2.6µM*	u	-69%	u	11%[5.75 µM]	u
Cc1ccc(C(=O)N[C@H](C(=O)Nc2ccc(N3CCOCC3)cc2)C(C)C)cc1	u	-2%	x	-18%	-1%	-20%
COc1ccccc1CCNC(=O)c1cc(-c2ccccn2)nc2ccc(Br)cc12	12%	x	-1%	x	32%	x
CC(C)=N/N=C1\NC(=O)C(C)S1 (stereo not drawn)	4.7µM*	x	0%	17%	1.2µM*	x
O=C(c1ccc2c3c(cccc13)CC2)C1CCCN(Cc2ncc[nH]2)C1 (stereo not drawn)	u	-18%	2%	-21%	17%	-13%
COc1ccc(CCC(C)NCC2CCCCC2)cc1 (stereo not drawn)	u	-26%	-7%	-23%	13µM*	u
CCOC(=O)c1c(NC(=O)Cc2coc3cc(C)ccc23)sc2c1CCCC2	x	-3%	x	x	x	-16%
COc1ccc(CCN=Cc2c(C)[nH]n(-c3ccc([N+](=O)[O-])cc3)c2=O)cc1OC	-2%	i	x	8%	-78%	u
FC(F)(F)c1cc(N2CCNCC2)c2ccccc2n1	6%	-13%	2%	-13%	-16%	-2%
N#Cc1c2ccc(OCC(N)=O)cc2n2ccccc12	51%	x	x	13µM*	36%	x
Cc1[nH]nc(C(F)(F)F)c1CCC(=O)NC1CCCCCC1	x	x	x	0%	x	x
Cc1ccc(S(=O)(=O)NCC(=O)N(CC(=O)NCc2ccc(F)cc2)CC2CCCO2)cc1 (stereo not drawn)	5%	-28%	-3%	-1%	u	3%
COC(=O)/C=C1/S/C(=N/N=C/c2ccco2)NC1=O	u	-8%	-35%	-8%	u	-5%

Compound activity: PubChem BioAssay, National Center for Advancing Translational Sciences (NCATS)
